The source of these data is PubChem BioAssay (Tox21).

For assay [1], the target named is Progesterone receptor (Homo sapiens) (UniProt P06401). Kind of assay: qHTS assay to identify small molecule agonists of the progesterone receptor (PR) signaling pathway (AID 1346784; calls by dose curve; note: nearly all actives have a fitted effect of over 30% in size). An outline of the steps:
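PR-UAS-bla HEK 293T cells (beta-lactamase reporter under UAS) in 2% charcoal-stripped FBS, dosed with 23 nL compound after 6 hr, incubated 16hr at 37C. LiveBLAzer B/G FRET substrate added, fluorescence read after 2 hours.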
A general note: In qHTS, concentration-response curves come from the screen itself.

Assay [2] has the same target. Briefly: qHTS assay to identify small molecule antagonists of the progesterone receptor (PR) signaling pathway (AID 1346795; active = well fitted inhibition curve with a large enough effect in the signal ratio in the repeat runs, not every such curve was filed as active; the % refers to the signal ratio; note: potency is the fitted concentration of half-maximal effect). An outline of the steps: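 PR-UAS-bla HEK293T cells with beta-lactamase reporter under UAS control, in 2% charcoal-stripped FBS, treated with compounds plus 1 nM promegestone (R5020, final) for 16 hr at 37C. Read-out: FRET beta-lactamase substrate fluorescence after 2 hr at room temperature.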

Assay [3] can be described thus: qHTS assay to identify small molecule antagonists of the progesterone receptor (PR) signaling pathway - cell viability counter screen (AID 1346798). Note: series mostly up to about 92 µM; nearly all actives have a fitted effect of over 50% in size. An outline of the steps: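 PR-UAS-bla HEK293T cells, 3,000/well in 2% charcoal-stripped FBS medium, dosed with compounds plus R5020 agonist and incubated 16 h at 37C. Viability then measured in the same wells by CellTiter-Glo luminescence after 30 min at RT.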

Assay [4] is described as follows: qHTS assay to identify small molecule agonists of the progesterone receptor (PR) signaling pathway - cell viability counter screen (AID 1346799; calls by dose curve; note: nearly all actives have a fitted effect of over 45% in size). The procedure, abridged:
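Counter screen in the PR-UAS-bla HEK293T wells (2% charcoal-stripped FBS, 16 h compound exposure at 37 C) after the bla read. CellTiter-Glo added, 30 min at room temperature, luminescence read as cell viability.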

The nature of assay [5]: qHTS assay to identify small molecule antagonists of the TGF-beta/Smad signaling pathway - cell viability counter screen (AID 1346824). Note: nearly all actives have a fitted effect of over 50% in size. An outline of the steps: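 SBE-bla HEK 293T cells were plated overnight at 37 C, then given compounds in DMSO plus TGF-beta1 (added as 0.25 ng/mL solution) for 5 hr. After the bla read, CellTiter-Glo was added to the same wells and luminescence read after 30 min at room temperature.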

A short description of assay [6]: qHTS assay to identify small molecule agonists of the TGF-beta/Smad signaling pathway - cell viability counter screen (AID 1346829). Note: top concentration of the series differs between compounds; nearly all actives have a fitted effect of over 45% in size. The procedure, abridged:
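Compound-treated SBE-bla HEK 293T cells (5 hr, 37 C) were assessed for viability with CellTiter-Glo in parallel with the reporter read.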

Assay [7] in a line: qHTS assay to identify small molecule agonists of the TGF-beta/Smad signaling pathway (AID 1346859; active = well fitted activation curve with a large enough effect in the signal ratio in the repeat runs, not every such curve was filed as active; the % refers to the signal ratio; note: series mostly up to about 77 µM). An outline of the steps: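 SBE-bla HEK293T cells plated overnight, then compound exposure for 5 h at 37 C. Beta-lactamase reporter read with LiveBLAzer B/G FRET substrate after 2 h at room temperature, fluorescence at 405 nm excitation, 460/530 nm emission.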
Assay [8] deals with Thyrotropin-releasing hormone receptor (Homo sapiens) (UniProt P34981). Briefly: qHTS assay to identify small molecule antagonists of the thyrotropin-releasing hormone receptor (TRHR) signaling pathway (AID 1346877; active = well fitted inhibition curve with a large enough effect in the repeat runs, not every such curve was filed as active; note: series mostly up to about 51 µM). An outline of the steps: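 Kinetic fluorescence (3 min, 1 s resolution) following stimulation with TRH at 1 nM final; HEK293 cells bearing human TRHR; 5 min compound preincubation at RT; concentration-response over 15 points, triplicates.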
Thyrotropin-releasing hormone receptor (Homo sapiens), sequence (P34981 whole entry, looked up): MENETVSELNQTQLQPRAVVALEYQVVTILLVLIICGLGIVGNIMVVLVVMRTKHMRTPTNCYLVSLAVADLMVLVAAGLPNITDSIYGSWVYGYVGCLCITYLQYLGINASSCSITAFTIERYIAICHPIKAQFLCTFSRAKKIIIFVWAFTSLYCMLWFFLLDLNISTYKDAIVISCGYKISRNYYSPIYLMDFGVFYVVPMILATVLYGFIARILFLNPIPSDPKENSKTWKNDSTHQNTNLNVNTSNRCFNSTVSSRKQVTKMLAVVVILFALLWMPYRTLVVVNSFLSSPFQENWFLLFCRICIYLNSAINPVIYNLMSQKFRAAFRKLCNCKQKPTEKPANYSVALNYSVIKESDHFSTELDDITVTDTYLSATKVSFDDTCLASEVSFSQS

Assay [9] has the same target. Briefly: qHTS assay to identify small molecule agonists of the thyrotropin-releasing hormone receptor (TRHR) signaling pathway (AID 1346891; calls by dose curve; note: series mostly up to about 58 µM). An outline of the steps: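 HEK293 cells expressing TRHR plated 18 h at 37 C/5% CO2, calcium dye-loaded 2 h at 37 C, then compound added (agonist mode); kinetic calcium fluorescence read 3 min at 1 s intervals; 15 concentrations in triplicate.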

Assay [10] can be described thus: Human pregnane X receptor (PXR) small molecule agonists, qHTS cell viability counter screen (AID 1346977). Note: nearly all actives have a fitted effect of over 50% in size. The procedure, abridged: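 PXR-Luc HepG2 cells (2,000/well, 5% charcoal-stripped FBS) preincubated 5 hr, then exposed to compounds 24 hr at 37 C. Viability read in the same wells by CellTiter-Fluor fluorescence, reagent added at 23 hr, 1 hr incubation.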

A number with no mark means an inactive call. Results filed as inconclusive are left out. Calls of active or inactive are those of the source. Unless noted, calls come from the whole dose curve; as a rule, active = well fitted curve in the direction sought with a large enough effect in the repeat runs; inconclusive = weak or mixed curves; inactive = no such curve, though single readings can be large; an effect the other way counts as inactive or inconclusive.
% is set by controls: 0 for no effect and ±100 for the full control effect.

Progesterone receptor (Homo sapiens), sequence (P06401 whole entry, looked up): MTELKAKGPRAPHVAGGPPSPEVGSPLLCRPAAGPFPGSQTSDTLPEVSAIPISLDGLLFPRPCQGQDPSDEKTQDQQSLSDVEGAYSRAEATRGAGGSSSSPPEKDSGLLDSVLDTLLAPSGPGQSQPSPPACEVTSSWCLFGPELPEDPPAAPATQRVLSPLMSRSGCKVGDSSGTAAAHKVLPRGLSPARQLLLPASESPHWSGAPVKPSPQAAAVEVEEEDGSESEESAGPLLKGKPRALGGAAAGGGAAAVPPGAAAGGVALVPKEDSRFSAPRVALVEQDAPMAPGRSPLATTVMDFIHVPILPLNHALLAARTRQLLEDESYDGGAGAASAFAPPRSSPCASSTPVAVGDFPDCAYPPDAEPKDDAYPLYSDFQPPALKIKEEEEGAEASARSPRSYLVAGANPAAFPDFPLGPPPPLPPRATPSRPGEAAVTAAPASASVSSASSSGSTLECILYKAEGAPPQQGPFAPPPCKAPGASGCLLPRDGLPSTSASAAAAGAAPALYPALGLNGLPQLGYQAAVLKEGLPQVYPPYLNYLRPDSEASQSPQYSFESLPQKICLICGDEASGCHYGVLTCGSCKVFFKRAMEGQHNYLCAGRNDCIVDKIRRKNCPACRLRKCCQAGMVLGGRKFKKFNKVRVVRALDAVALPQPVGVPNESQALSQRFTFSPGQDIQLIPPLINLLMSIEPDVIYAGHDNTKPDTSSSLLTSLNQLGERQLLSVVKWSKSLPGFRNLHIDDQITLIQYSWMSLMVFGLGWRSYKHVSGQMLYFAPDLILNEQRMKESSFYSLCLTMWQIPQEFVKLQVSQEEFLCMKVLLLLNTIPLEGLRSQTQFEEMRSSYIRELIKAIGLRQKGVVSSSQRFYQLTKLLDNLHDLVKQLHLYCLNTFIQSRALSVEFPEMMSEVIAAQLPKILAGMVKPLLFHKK

`CCOC(=O)CP(=O)(OCC)OCC`: the Potency result in [1], in [2], in assay [3], in [4], in [5] and in assay [10] was “inactive” each time. In addition, the compound was called inactive in assay [6], in assay [7], in assay [8] and in assay [9].
For `O=C(Nc1ccccc1)c1ccccc1I`, the Potency result in assay [1], in assay [3], in assay [4], in [5] and in [10] was “inactive” throughout. In addition, the Potency in [2] was 54.5 µM (active). The outcome in assay [6], in assay [7], in assay [8] and in [9] was inactive.
With `CC1=C(C(=O)O)N2C(=O)[C@@H](N)[C@H]2SC1`, the activation in assay [1] was -0.285% [at 19 µM]; in assay [7] it was 3.18% [at 15.8 µM]; in assay [9], -0.183% [at 11.8 µM]. In addition, in assay [2], the activity change, negative = inhibition is 1.39% [at 18.9 µM]. Besides, the activity change, negative = cytotoxicity is 11.2% [at 18.9 µM] in assay [3], 0.398% [at 19 µM] in assay [4], 8.87% [at 15.8 µM] in [6] and 20.6% [at 19 µM] in assay [10]. In assay [5], the viability change, negative = cytotoxic is 0.38% [at 15.8 µM]. Besides, the activity, negative = inhibition in assay [8] is -1.01% [at 10.5 µM].
For `CC(C)CC#N`, the Potency entry in assay [1], in [2], in assay [3], in [4], in [5] and in [10] was “inactive” throughout. The result in assay [6], in [7], in assay [8] and in [9] was inactive.
For the compound `CCN(CC)CCOC(=O)C(C)(c1ccccc1)c1ccccc1`, the Potency result in [1], in assay [2], in [3], in assay [4] and in [5] was “inactive” in each case. Also, the compound was classed as inactive in assay [6], in assay [7], in [8] and in [9].
With `CCCCOC(=O)c1ccccc1N`, the Potency entry in assay [1], in [2], in assay [3], in assay [4], in assay [5] and in [10] was “inactive” in each case. Moreover, the result in assay [6], in assay [7], in assay [8] and in [9] was inactive.
`CCOC(=O)C1(c2ccccc2)CCN(CCc2ccc(N)cc2)CC1`: the Potency result in assay [1], in [2], in assay [3], in assay [4] and in assay [5] was “inactive” throughout. Besides, the call in assay [6] and in assay [7] was inactive.
With `COP(=S)(OC)Oc1ccc(S(N)(=O)=O)cc1`, the Potency entry in assay [1], in assay [2], in [3], in [4], in [5] and in [10] was “inactive” in each case. Moreover, the compound was classed as inactive in assay [6], in assay [7], in [8] and in [9].
As for `CC(=O)Nc1cc([As](=O)(O)O)ccc1O`, the Potency result in assay [1], in [2], in [3], in assay [4], in assay [5] and in assay [10] was “inactive” each time. Besides, the result in [6], in [7], in assay [8] and in assay [9] was inactive.
Regarding `C=C(C)CN(CC)c1c([N+](=O)[O-])cc(C(F)(F)F)cc1[N+](=O)[O-]`, the Potency result in assay [1], in assay [2], in [3], in [4], in assay [5] and in assay [10] was “inactive” in each case. The compound was classed as inactive in [6], in assay [7], in [8] and in assay [9].
For `N#CC(O)c1ccccc1` (stereo not drawn), the Potency result in assay [1], in assay [2], in assay [3], in assay [4], in assay [5] and in assay [10] was “inactive” in each case. For the same compound, the compound was called inactive in assay [6], in assay [7], in assay [8] and in assay [9].
As to `CCSC(=O)N(CC)C1CCCCC1`, the Potency entry in assay [1], in assay [2], in assay [3], in assay [4], in assay [5] and in assay [10] was “inactive” in each case. Moreover, the outcome in assay [6], in [7], in [8] and in [9] was inactive.
On to `CCc1cc2c(s1)-n1c(C)nnc1CN=C2c1ccccc1Cl`, for which the Potency result in [1], in assay [2], in [3], in assay [4], in assay [5] and in [10] was “inactive” each time. The outcome in [6], in assay [7] and in [9] was inactive.
Consider `CCCCP(CCCC)CCCC`, for which the Potency result in [1], in assay [2], in [3], in assay [4], in assay [5] and in assay [10] was “inactive” each time. Moreover, the result in [6], in [7] and in assay [9] was inactive.
Consider `Fc1cc(Br)ccc1CBr`, for which the Potency entry in assay [1], in assay [2], in assay [3], in assay [4], in [5] and in assay [10] was “inactive” each time. For the same compound, the compound was called inactive in assay [6], in assay [7] and in assay [9].
Take `CNCC(=O)c1ccc(O)c(O)c1`: the Potency result in [1], in assay [2], in assay [3], in assay [4], in assay [5] and in [10] was “inactive” in each case. Further, the outcome in [6], in [7], in assay [8] and in [9] was inactive.
Turning to `CCC#N`, the Potency entry in assay [1], in [2], in assay [3], in assay [4], in assay [5] and in assay [10] was “inactive” throughout. For the same compound, the call in [6], in assay [7], in assay [8] and in assay [9] was inactive.
With `O=NN1CCCCC1`, the Potency result in assay [1], in assay [2], in assay [3], in assay [4], in assay [5] and in [10] was “inactive” in each case. Further, the compound was classed as inactive in [6], in [7] and in assay [9].
Turning to `N#Cc1c(Cl)cccc1Cl`, the Potency result in assay [1], in [2], in assay [3], in assay [4], in [5] and in assay [10] was “inactive” each time. Besides, the outcome in [6], in assay [7] and in assay [9] was inactive.
For the compound `OC(Cn1cncn1)(c1ccc(F)cc1)c1ccccc1F` (stereo not drawn), the Potency entry in [1], in assay [2], in [3], in [4], in assay [5] and in assay [10] was “inactive” throughout. Further, the outcome in assay [6], in [7] and in assay [9] was inactive.
Take `CCOP(=S)(Oc1cnc(C(C)(C)C)nc1)OC(C)C` (stereo not drawn): the Potency entry in assay [1], in assay [2], in assay [3], in [4], in assay [5] and in assay [10] was “inactive” each time. Also, the outcome in [6] and in assay [7] was inactive.
Take `CCC(=O)c1ccccc1`: the Potency entry in assay [1], in assay [2], in assay [3], in assay [4], in assay [5] and in assay [10] was “inactive” throughout. Also, the compound was classed as inactive in assay [6], in assay [7] and in assay [9].
`CC(C(=O)c1ccccc1)N(C)C` (stereo not drawn): the Potency result in [1], in [2], in assay [3], in [4], in assay [5] and in assay [10] was “inactive” in each case. The call in assay [6] and in [7] was inactive.
Regarding `COc1cc2c(cc1OC)[C@@]13CCN4CC5=CCO[C@H]6CC(=O)N2[C@H]1[C@H]6[C@H]5C[C@H]43`, the Potency result in assay [1], in assay [2], in [3], in assay [4], in assay [5] and in assay [10] was “inactive” throughout. Moreover, the result in [6], in assay [7], in assay [8] and in assay [9] was inactive.
On to `[As]#[In]`, for which the Potency result in assay [1], in assay [2], in assay [3], in assay [4], in [5] and in assay [10] was “inactive” in each case. In addition, the result in assay [6], in [7], in [8] and in assay [9] was inactive.
Consider `CCOC(=O)N(C)C(=O)CSP(=S)(OCC)OCC`, for which the Potency entry in [1], in assay [2], in [3], in assay [4], in assay [5] and in [10] was “inactive” in each case. The compound was called inactive in assay [6] and in [7].
